Measured values published in PubChem BioAssay.
Values joined by “and” are separate entries in the source; they are usually repeats but may differ in a detail not shown here. Equal entries are not always repeated. Active and inactive are the calls of the source.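 How the source made its calls: active means compounds giving at least 50% inhibition in the cell-based MKP-3 phosphatase rescue imaging test; inactive means the rest.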

Test system: not listed separately
Assay: DUSP6 inhibitors restoring Erk phosphorylation by chemical complementation, primary imaging in DUSP6-transfected HeLa (AID 609);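 on inhibition: phospho-Erk level distribution per well compared with pooled transfected vehicle control wells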
Details: HeLa MKP-3 transfected, phospho-Erk imaging KS statistic; measured here: nuclear pErk red intensity z-score; at 10 µM; stronger effect = higher value

SMILES | z-score
O=C1CC[C@@]2(O)[C@H]3Cc4ccc(O)c5c4[C@@]2(CCN3CC2CC2)[C@H]1O5 | 0.423
CCCC(C)(COC(N)=O)COC(=O)NC(C)C (configuration not stated) | -1.67
COc1ccc(Cc2nccc3cc(OC)c(OC)cc23)cc1OC | -0.255
C[N+]1(C)[C@@H]2CC[C@H]1CC(OC(=O)C(CO)c1ccccc1)C2 (some centres not stated) | -0.779 and -1.81
COc1ccc2c(c1)c(C(=O)O)c(C)n2CC(C)C | 0.232
O=P(c1ccccc1)(c1ccccc1)N1CCCCC1 | -1.11
c1ccc2c(c1)OCC(C1=NCCN1)O2 (configuration not stated) | 0.589
O=C(COc1ccc2ccccc2c1)N1CCN(C2CCN(Cc3ccccc3)CC2)CC1 | 0.865
CC(=O)CC(C)(C)n1c[n+](C)nn1 | -1.39
C[C@]12CCC(=O)C=C1CC[C@@H]1[C@@H]2CC[C@]2(C)C(=O)CC[C@@H]12 | 2.67
CN(C)[C@@H]1C(=O)C(C(N)=O)=C(O)[C@@]2(O)C(=O)C3=C(O)c4c(O)cccc4[C@@](C)(O)[C@H]3[C@H](O)[C@@H]12 | -0.511
O=c1[nH]c2ccccc2n1CCCN1CCC(n2c(=O)[nH]c3cc(Cl)ccc32)CC1 | 0.563
Cn1c(O)c(C(=O)c2ccccc2Cl)c(=O)n(C)c1=O | 0.96

Target: Dual specificity protein phosphatase 6 (Homo sapiens) (UniProt Q16828)
Sequence (Q16828 whole entry, looked up): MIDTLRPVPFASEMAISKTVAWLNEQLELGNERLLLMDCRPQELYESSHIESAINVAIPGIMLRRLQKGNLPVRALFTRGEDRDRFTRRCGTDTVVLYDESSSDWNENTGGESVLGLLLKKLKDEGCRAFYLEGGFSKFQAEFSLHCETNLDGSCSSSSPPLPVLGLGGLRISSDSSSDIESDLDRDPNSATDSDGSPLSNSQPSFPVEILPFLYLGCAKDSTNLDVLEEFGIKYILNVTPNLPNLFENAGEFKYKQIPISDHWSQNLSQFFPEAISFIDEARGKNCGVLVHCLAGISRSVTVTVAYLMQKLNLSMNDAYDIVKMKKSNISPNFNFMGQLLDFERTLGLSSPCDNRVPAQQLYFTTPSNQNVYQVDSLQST
Assay: as above
Details: HeLa MKP-3 transfected, phospho-Erk imaging KS statistic, at 10 µM, stronger effect = higher value

SMILES | inhibition
O=C1CC[C@@]2(O)[C@H]3Cc4ccc(O)c5c4[C@@]2(CCN3CC2CC2)[C@H]1O5 | 11.3% (inactive)
CCCC(C)(COC(N)=O)COC(=O)NC(C)C (configuration not stated) | -0.493% (inactive)
COc1ccc(Cc2nccc3cc(OC)c(OC)cc23)cc1OC | 9.37% (inactive)
C[N+]1(C)[C@@H]2CC[C@H]1CC(OC(=O)C(CO)c1ccccc1)C2 (some centres not stated) | 1.48% (inactive) and 15.3% (inactive)
COc1ccc2c(c1)c(C(=O)O)c(C)n2CC(C)C | -2.07% (inactive)
O=P(c1ccccc1)(c1ccccc1)N1CCCCC1 | 18.9% (inactive)
CC[C@@H]1C(=O)OC[C@@H]1Cc1cncn1C | 11.3% [cells stimulated with TPA for 15 min] (inactive) and 10.2% [cells stimulated with TPA for 15 min] (inactive)
c1ccc2c(c1)OCC(C1=NCCN1)O2 (configuration not stated) | 27.9% (inactive)
O=C(COc1ccc2ccccc2c1)N1CCN(C2CCN(Cc3ccccc3)CC2)CC1 | 1.04% (inactive)
CC(=O)CC(C)(C)n1c[n+](C)nn1 | -5.89% (inactive)
C[C@]12CCC(=O)C=C1CC[C@@H]1[C@@H]2CC[C@]2(C)C(=O)CC[C@@H]12 | 11.3% (inactive)
CN(C)[C@@H]1C(=O)C(C(N)=O)=C(O)[C@@]2(O)C(=O)C3=C(O)c4c(O)cccc4[C@@](C)(O)[C@H]3[C@H](O)[C@@H]12 | 8% (inactive)
O=c1[nH]c2ccccc2n1CCCN1CCC(n2c(=O)[nH]c3cc(Cl)ccc32)CC1 | 12.4% (inactive)
Cn1c(O)c(C(=O)c2ccccc2Cl)c(=O)n(C)c1=O | 5.57% (inactive)
